A selection: hits, their analogues and other compounds. The true share with any hit is near 2.8%.
KLK7 zymogen act = proKLK7 (human) activation, primary screen; hit rate 0.9% among 370,000; AID 652039; purified proKLK7, EDANS-DABCYL substrate fluorescence; 100% is mature enzyme control, 0% vehicle; activation, % at 7 µM;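 active = activation above the mean of all tested compounds plus 3 SD, computed per campaign excluding outliers beyond control limits, cut at about 13% in these data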
Target sequence (P49862 whole entry, looked up): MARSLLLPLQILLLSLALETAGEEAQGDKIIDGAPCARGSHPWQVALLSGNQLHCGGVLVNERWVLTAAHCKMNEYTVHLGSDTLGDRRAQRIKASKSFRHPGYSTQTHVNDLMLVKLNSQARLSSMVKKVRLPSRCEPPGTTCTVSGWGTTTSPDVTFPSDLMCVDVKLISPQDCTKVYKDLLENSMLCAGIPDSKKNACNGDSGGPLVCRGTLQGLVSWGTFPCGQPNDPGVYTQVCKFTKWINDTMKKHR
NR1D1 modulator = Rev-erb alpha (human) modulation; Rev-erbα–FITC-DNA binding, fluorescence polarization, 90 min; activity, % at 10 µM; hit rate 0.79% among 370,000;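 active = activity above about 14%, limit read from the data; passing the limit was not always enough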
PG9 binder = binds the HIV-1 gp120 antibody PG9; inhibition, % at 6.7 µM; TR-FRET gp120-PG9 antibody binding; hit rate 0.43% among 360,000; in the data active = inhibition above about 8.5%
JMJD2C inh = human JMJD2C demethylase inhibition; Q9H3R0; GST-JMJD2C(1-420) H3K9me3 demethylation, DELFIA europium; inhibition, % at 2.35 µM; hit rate 0.069% among 330,000;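 active = more than half of a compound's replicate wells show inhibition beyond 50%, single wells judged on their own value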;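 note: signal counts dimethyl H3K9 product captured on neutravidin plate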
PP1 inh = PP1-alpha (human) inhibition in PP5 counter-screen | purified PP1alpha, OMFP fluorescence | inhibition, % at 6.7 µM | hit rate 0.9% among 320,000 | AID 2235;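 active = inhibition above the mean inhibition of all tested compounds plus 3 SD, computed separately for each screening campaign, cut at about 15% in these data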
Target sequence (P62136 whole entry, looked up): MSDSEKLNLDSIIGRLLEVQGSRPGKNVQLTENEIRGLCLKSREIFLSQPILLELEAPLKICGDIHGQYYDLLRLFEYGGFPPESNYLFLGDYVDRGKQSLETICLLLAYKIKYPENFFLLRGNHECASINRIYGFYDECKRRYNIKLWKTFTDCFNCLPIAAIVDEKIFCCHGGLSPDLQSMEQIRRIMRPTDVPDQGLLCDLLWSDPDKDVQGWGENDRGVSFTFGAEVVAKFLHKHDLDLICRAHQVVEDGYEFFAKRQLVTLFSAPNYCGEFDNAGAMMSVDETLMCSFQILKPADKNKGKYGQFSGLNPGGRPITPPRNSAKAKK
PP5 primary = PP5 (human) phosphatase inhibition | hit rate 0.18% among 320,000 | purified PP5c, OMFP substrate fluorescence | P53041 | inhibition, % at 6.7 µM;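 active = inhibition above the campaign's mean inhibition across all tested compounds plus 3 SD, cut at about 9.5% in these data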
PP5 conf = PP5 (human) inhibition, confirmation; AID 2331; hit rate 22% among 460; Purified PP5, fluorogenic phosphatase substrate, fluorescence; shares compounds with PP5 primary; inhibition, % at 6.7 µM; in the data active = inhibition above about 9.5%
PP1 inh counter = inhibits human PP1 phosphatase in PP5 counter-screen; hit rate 4% among 460; inhibition, % at 6.7 µM; shares compounds with PP5 primary; PP1 enzyme, fluorescent phosphatase substrate; AID 2355; in the data active = inhibition above about 16%
PP1 confirm = confirmation of human PP1 phosphatase inhibitors; shares compounds with PP1 inh; purified PP1alpha, OMFP substrate fluorescence; inhibition, % at 6.7 µM; hit rate 52% among 1,900; AID 2358;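 active = mean PP1 inhibition above a set limit taken from the earlier primary screen, cut at about 15% in these data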
PP5 inh counter = PP5 phosphatase inhibition, counter-screen for PP1 inhibitors. hit rate 4% among 1,900. shares compounds with PP1 inh. purified PP5c, OMFP fluorescence. inhibition, % at 6.7 µM;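 active = mean PP5 inhibition over triplicate wells above about 9.5% taken from the earlier PP1 screen, limit read from the data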
proKLK7 act conf = proKLK7 activation, confirmation; shares compounds with KLK7 zymogen act; purified proKLK7, EDANS-DABCYL substrate fluorescence; scaled: vehicle 0, mature enzyme 100; AID 686949; hit rate 68% among 3,200; activation, % at 7 µM;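 active = activation, as change over the incubation, above the mean of all tested compounds plus 3 SD, cut at about 13% in these data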
EDANS-DABCYL int = counter-screen for kallikrein-7 activators: EDANS-DABCYL optical interference; shares compounds with KLK7 zymogen act; EDANS-DABCYL substrate fluorescence interference, no enzyme, 4 h; solvent 0%, active enzyme control 100%; activation, % at 7 µM; hit rate 80% among 3,200; AID 686952;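 active = activation above the all-compound mean plus 3 SD, ignoring values outside control-based bounds, cut at about 4.8% in these data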;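 note: value is the 4 h activation minus the activation read at time zero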
A number is an active result.

O=C1NC(=S)N(c2ccc(F)cc2)C(=O)/C1=C/c1ccco1 was read as JMJD2C inh inactive, PP1 inh 40.4, PP5 primary inactive, PP1 confirm 68.0 and PP5 inh counter inactive.
Screening Cc1nnc2n1-c1sc(CCC(=O)N3CCOCC3)cc1C(c1ccccc1Cl)=NC2 returned NR1D1 modulator inactive.
COCCCNC(=O)c1c(N)n(Cc2ccco2)c2nc3ccccc3nc12 was read as KLK7 zymogen act inactive, NR1D1 modulator inactive, PG9 binder inactive, JMJD2C inh inactive, PP1 inh inactive and PP5 primary inactive.
Clc1ccc(CSC(Cn2ccnc2)c2ccc(Cl)cc2Cl)cc1 (stereo unspecified) was read as KLK7 zymogen act inactive, NR1D1 modulator inactive, PG9 binder inactive, JMJD2C inh inactive, PP1 inh 26.5, PP5 primary inactive, PP1 confirm 20.1 and PP5 inh counter inactive.
For c1cncc(C2Nc3cccc4cccc(c34)N2)c1 the results were KLK7 zymogen act inactive, NR1D1 modulator inactive, PG9 binder inactive, JMJD2C inh inactive, PP1 inh 23.1, PP5 primary inactive, PP1 confirm inactive and PP5 inh counter inactive.
For Cc1ccc(/C=C2\C(=O)NC(=S)N(c3cccc(F)c3)C2=O)o1 the results were KLK7 zymogen act inactive, NR1D1 modulator inactive, PG9 binder inactive, JMJD2C inh inactive, PP1 inh inactive and PP5 primary inactive.
For CN1CC[C@@]2(C)c3cc(O)ccc3N(C)C2O1 (stereo partly specified) the results were JMJD2C inh inactive, PP1 inh inactive, PP5 primary 13.7, PP5 conf 25.7 and PP1 inh counter inactive.
For O=C1CN=C(c2ccccc2Cl)c2cc([N+](=O)[O-])ccc2N1 the results were NR1D1 modulator inactive.
Screening C=CCC1(C(C)CCC)C(=O)N=C(S)NC1=O (stereo unspecified) returned NR1D1 modulator inactive.
Screening C[C@@]12C(=O)OC(=O)[C@]1(C)C1CCC2O1 returned KLK7 zymogen act inactive, NR1D1 modulator inactive, PG9 binder inactive, PP1 inh 95.2, PP5 primary 93.9, PP1 confirm 92.9 and PP5 inh counter 93.3.
CCCCCn1c(=O)c(C(=O)Nc2ccccc2C)c(O)c2ccccc21 was read as KLK7 zymogen act inactive, NR1D1 modulator inactive, PG9 binder inactive, JMJD2C inh inactive, PP1 inh inactive and PP5 primary inactive.
Screening Cn1cc(C2=C(c3cn(C4CCN(Cc5ccccn5)CC4)c4ccccc34)C(=O)NC2=O)c2ccccc21 returned NR1D1 modulator inactive.
COc1ccc(OC)c(N2C(=O)/C(=C/c3ccco3)C(=O)NC2=S)c1 was read as JMJD2C inh inactive, PP1 inh 68.2, PP5 primary inactive, PP1 confirm 16.7 and PP5 inh counter inactive.
For CCCCCCn1c(=O)c(C(=O)Nc2ncccc2C)c(O)c2ccccc21 the results were KLK7 zymogen act inactive, NR1D1 modulator inactive, PG9 binder inactive, JMJD2C inh inactive, PP1 inh 25.6, PP5 primary inactive, PP1 confirm 18.4 and PP5 inh counter inactive.
Screening CC(C)(C)NCC(O)c1cc(Cl)c(N)c(C(F)(F)F)c1 (stereo unspecified) returned NR1D1 modulator inactive.
c1ccc(Cn2ccnc2)cc1 was read as KLK7 zymogen act inactive, NR1D1 modulator inactive, PG9 binder inactive, JMJD2C inh inactive, PP1 inh inactive and PP5 primary inactive.
Screening CCOC(=O)/C=C(C)/C=C/CC(C)CCCC(C)C (stereo unspecified) returned NR1D1 modulator inactive.
`N=Cc1c(O)n(-c2ccc(C34CC5CC(CC(C5)C3)C4)cc2)c(=O)[nH]c1=O` gave KLK7 zymogen act inactive, NR1D1 modulator inactive, PG9 binder inactive, JMJD2C inh inactive, PP1 inh 20.0, PP5 primary inactive, PP1 confirm 21.8 and PP5 inh counter inactive.
`CCCCn1c(=O)c(C(=O)Nc2ccccc2)c(O)c2ccccc21` gave KLK7 zymogen act inactive, NR1D1 modulator inactive, PG9 binder inactive, JMJD2C inh inactive, PP1 inh inactive and PP5 primary inactive.
Screening Cc1ccc(C[n+]2c(-c3ccc(C)cc3)cc(-c3ccc(C)cc3)cc2-c2ccc(C)cc2)cc1 returned JMJD2C inh inactive, PP1 inh 24.4, PP5 primary inactive, PP1 confirm inactive and PP5 inh counter inactive.
`Clc1ccc(COC(Cn2ccnc2)c2ccc(Cl)cc2Cl)cc1` (stereo unspecified) gave KLK7 zymogen act inactive, NR1D1 modulator inactive, PG9 binder inactive, JMJD2C inh inactive, PP1 inh 29.0, PP5 primary inactive, PP1 confirm 19.8 and PP5 inh counter inactive.
Screening CCCCn1c(=O)c(C(=O)Nc2ncccc2C)c(O)c2ccccc21 returned KLK7 zymogen act inactive, NR1D1 modulator inactive, PG9 binder inactive, JMJD2C inh inactive, PP1 inh 27.9, PP5 primary inactive, PP1 confirm 26.2 and PP5 inh counter inactive.
For O=C(O)CC1OCC=C2CN3CCC45c6ccccc6NC4C1C2CC35 (stereo unspecified) the results were KLK7 zymogen act inactive, NR1D1 modulator inactive, PG9 binder inactive, JMJD2C inh inactive, PP1 inh inactive and PP5 primary inactive.
`FC(F)OC(F)(F)C(F)Cl` (stereo unspecified) gave NR1D1 modulator inactive.
O=C(O)CC1OCC=C2CN3CCC45C6=CC(=O)C(=O)C([N+](=O)[O-])=C6NC4C1C2CC35 (stereo unspecified) was read as JMJD2C inh inactive, PP1 inh 33.0, PP5 primary 21.5, PP1 confirm 52.8 and PP5 inh counter inactive.
Screening CCOC(=O)c1c(NS(=O)(=O)c2ccccc2)n(CCCOC)c2nc3ccccc3nc12 returned KLK7 zymogen act 81.9, NR1D1 modulator inactive, PG9 binder inactive, JMJD2C inh inactive, PP1 inh inactive, PP5 primary 10.7, PP5 conf 9.9, PP1 inh counter inactive, proKLK7 act conf 66.2 and EDANS-DABCYL int 70.0.
